GLP-1R agonist: GLP-1 receptor (human) agonism. P43220. HEK293 GLP-1R CRE-luciferase, luminescence, 4-6 h; cells express a hypersensitive GLP-1R form. Potency, µM (titrated, usually from 45.6 µM), for inactives: top-dose activation, actives largely listed as activators. 380,000 tested, 0.007% active. AID 624172; also: potency is read from the fitted curve at half-maximal effect; % of control where 0% means no effect
KCNH2 WT inh: KCNH2 (human, wildtype) channel inhibition; Q12809; U2OS, BacMam KCNH2, thallium flux FluxOr; hits give low values; activity change, % at 1.84 µM; 340,000 tested, 0.37% active;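 active = maximum activity change below -70%; inconclusive = maximum activity change between -70% and -50%; inactive = maximum activity change above -50%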; also: % is scaled to controls: 0 for no effect and ±100 for the full control effect
Target sequence (Q12809 whole entry, looked up): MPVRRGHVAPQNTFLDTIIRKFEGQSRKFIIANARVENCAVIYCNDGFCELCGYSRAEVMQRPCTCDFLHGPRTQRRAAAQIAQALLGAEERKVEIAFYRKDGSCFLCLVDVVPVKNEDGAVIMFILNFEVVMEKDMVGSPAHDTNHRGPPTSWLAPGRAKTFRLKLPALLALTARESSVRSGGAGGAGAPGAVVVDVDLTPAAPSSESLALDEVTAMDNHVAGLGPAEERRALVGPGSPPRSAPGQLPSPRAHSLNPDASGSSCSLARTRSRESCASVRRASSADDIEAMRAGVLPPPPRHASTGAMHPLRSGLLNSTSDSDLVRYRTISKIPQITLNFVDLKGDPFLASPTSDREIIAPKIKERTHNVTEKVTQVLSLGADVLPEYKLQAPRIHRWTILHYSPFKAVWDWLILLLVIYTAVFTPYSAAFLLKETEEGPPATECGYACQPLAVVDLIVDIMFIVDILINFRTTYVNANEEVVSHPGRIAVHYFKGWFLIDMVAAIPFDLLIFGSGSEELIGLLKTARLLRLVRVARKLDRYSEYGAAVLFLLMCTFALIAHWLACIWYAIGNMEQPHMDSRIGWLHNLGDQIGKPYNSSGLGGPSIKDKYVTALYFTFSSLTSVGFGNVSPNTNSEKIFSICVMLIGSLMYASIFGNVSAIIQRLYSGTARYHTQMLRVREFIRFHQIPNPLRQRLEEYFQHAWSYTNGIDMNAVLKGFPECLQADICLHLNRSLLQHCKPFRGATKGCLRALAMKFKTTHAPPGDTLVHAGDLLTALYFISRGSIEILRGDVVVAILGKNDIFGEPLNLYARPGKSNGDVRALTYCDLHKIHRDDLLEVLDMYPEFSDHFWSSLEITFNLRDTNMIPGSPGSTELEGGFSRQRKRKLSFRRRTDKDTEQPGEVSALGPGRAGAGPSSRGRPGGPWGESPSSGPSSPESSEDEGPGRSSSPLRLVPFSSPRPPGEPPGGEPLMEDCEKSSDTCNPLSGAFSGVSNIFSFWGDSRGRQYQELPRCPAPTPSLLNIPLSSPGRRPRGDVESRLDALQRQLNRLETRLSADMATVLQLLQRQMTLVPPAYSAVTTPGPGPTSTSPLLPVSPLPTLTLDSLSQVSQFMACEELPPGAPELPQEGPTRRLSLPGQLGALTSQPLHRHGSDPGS
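U2OS cells were transduced with wild-type KCNH2 virus (2.03 x 10^8 / mL) for 4 h at room temperature, then cultured overnight at 37 C. Thallium flux was read with FluxOr dye. Rate constants were normalized to DMSO controls.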
KCNH2 3.1 block: inhibitors of human KCNH2 3.1 potassium channel isoform; U2OS KCNH2 3.1, thallium flux FluxOr; hits give low values; activity change, % (tested at about 1.8 µM); 340,000 tested, 0.95% active; AID 720553;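 active = maximum activity change below -70%; inconclusive = maximum activity change from -70% to -50%; inactive = maximum activity change above -50%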;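 also: thallium influx rate constant from kinetic fluorescence after stimulation buffer; % is scaled to controls: 0 for no effect and ±100 for the full control effect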
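Thallium flux read-out: FluxOr dye with Red40 quencher in HBSS/HEPES, 45 min at RT. Rate constants from kinetic reads were normalized to positive and negative DMSO controls. Cells: U2OS virally expressing the 3.1 isoform.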
GLS inh: glutaminase GLS (human) inhibition | O94925 | GLS enzymatic activity, qHTS titration | Potency, µM (doses to about 45.5 µM), for the others: top-dose activity change, negative = inhibition, actives largely listed as inhibitors | 410,000 tested, 0.21% active | AID 624170; also: potency is read from the fitted curve at half-maximal effect; % is scaled to controls: 0 for no effect and ±100 for the full control effect
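hKGA in 45 mM KH2PO4 pH 8.2, 0.02% Tween-20 with pin-transferred compounds; 1 mM L-glutamine (stock) plus glutamate oxidase/HRP/Amplex Red coupling added. Fluorescence read initially and after 30 min at RT.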
GLP-1R inv ag: GLP-1 receptor (human) inverse agonism. P43220. HEK293 GLP-1R CRE-luciferase, luminescence, 24 h; GLP-1R form is constitutively active. Potency, µM (top dose mostly 38.3 µM), for the others: top-dose activity change, negative = inhibition, most hits filed as inhibitors. 410,000 tested, 1.6% active. AID 624417; also: potency is read from the fitted curve at half-maximal effect; % is scaled to controls: 0 for no effect and ±100 for the full control effect; nearly all actives have a fitted effect of over 55% in size
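Stable HEK293 clone (constitutively active GLP-1R + cAMP-response luciferase); 200 cells/uL plated, 12 h pre-culture, compound 24 hr, 37 deg C/5% CO2; detection reagent 12 min RT; luminescence.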
HEK293 tox: cytotoxicity counter-screen for GLP-1 receptor inverse agonists; 410,000 tested, 0.13% active; AID 624418; Potency, µM (series often up to 38.3 µM), without a hit: at the highest dose activity change, negative = inhibition, usual class: inhibitors; HEK293 cAMP-luciferase reporter cells, luminescence, 24 h;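 also: loss of luciferase light is scored as toxicity; potency is read from the fitted curve at half-maximal effect; % is scaled to controls: 0 for no effect and ±100 for the full control effect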
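Step one: seed cells (200 cells/uL, DMEM with 10% Nu serum, 1% pen-strep). Step two: 12-hour incubation at 37 deg C. Step three: pin 23 nL compound, incubate 24 hr. Step four: add luciferase reagent, read luminescence 12 min later.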
* marks the source's active call; other numbers are inactive results; ? = inconclusive; / = no result shown; ! = not active in a repeat; [ ] = another dose, or the depositor's remark. Only some compounds are listed: those with a hit (about 2.8% of all), similar ones and a draw of the others. Unless noted, calls follow the shape of the dose curve; as a rule, active = well fitted curve in the direction sought with a large enough effect; inconclusive = small, poorly fitted or top-dose-only effect, or another doubt; inactive = no such curve, though single readings can be large; an effect the other way counts as inactive or inconclusive.

SMILES | GLP-1R agonist | KCNH2 WT inh | KCNH2 3.1 block | GLS inh | GLP-1R inv ag | HEK293 tox
OC(COC(c1ccccc1)c1ccccc1)CN1CCc2ccccc2C1 (centres undefined) | ? | ? | ? | 7% | 10µM* | -1%
COc1cc2c(cc1OC)C(c1ccc(Br)cc1)CC(=O)N2 (centres undefined) | 14% | -126* | 2 | -3% | 8% | -12%
CN(C)CCNC(=O)C12CC3(C)CC(C)(CC(C)(C3)C1)C2 | 3% | -4 | 16 | -6% | 8.9µM* | -23%
COC(=O)CSc1nnc(-c2ccncc2)n1N | -4% | 6 | 2 | 7% | -11% | 2%
Clc1ccccc1CSc1cc2c(nn1)-c1ccccc1CC2 | -4% | 9 | -1 | 2% | 10µM* | 2%
Cc1ccc2nc(-c3ccccc3)cc(C(=O)N(C)CC(=O)Nc3ccccc3Br)c2c1 | 18% | -2 | 4 | -2% | ? | -19%
CCOc1ccc(N2CC(O)(c3cccs3)[N+]3=C2CCCC3)cc1 (centres undefined) | 1% | ? | -102* | 0% | -45% | 8%
CC(O)CNCCCCOc1ccc(OCc2ccccc2)cc1 (centres undefined) | -1% | -13 | 4 | -6% | 14µM* | -9%
O=C(CN1CCOCC1)Nc1ccc(OCc2ccccc2)cc1 | -2% | 5 | -18 | 1% | -1% | 0%
Cc1cc(C)c(OCC(=O)OCC(=O)N(C)C2CCS(=O)(=O)C2)c(C)c1 (centres undefined) | -4% | -18 | 3 | -13% | 5% | -1%
Cc1nn2c(N3CCN(C)CC3)cc(C(C)(C)C)nc2c1-c1ccccc1 | ? | -6 | 4 | -4% | 7.1µM* | ?
COC(=O)C1=C/C=C\CN(C(c2ccccc2)c2ccccc2)/C=C\1C(=O)OC | 1% | -2 | -10 | -1% | 10µM* | 0%
CCOc1ccc(Oc2ccc(Cl)cc2NC(=O)C2=COCCO2)cc1 | 14% | 4 | 15 | 9% | 10µM* | 12%
CCOC(=O)c1cc(-c2ccc(C)cc2)n(CCC(=O)Nc2ccc(C(C)C)cc2)c1C | 0% | / | / | 3% | 2.5µM* | -4%
Cc1cc(C(F)(F)F)cc(NNC(=O)NC(=O)c2c(F)cccc2Cl)n1 | 20% | 5 | -11 | 10% | 11µM* | -1%
Cc1oc2ncn(C)c(=O)c2c1C(=O)NC(C)c1ccccc1 (centres undefined) | / | / | / | 11µM* | 27% | 11%
Cc1cccc(CCN(CC(=O)NCc2ccc(F)cc2)C(=O)c2csnn2)c1 | 12% | -3 | -108* | -11% | ? | -18%
Cc1cccc(-n2cc(-c3ccc([N+](=O)[O-])cc3)[nH]c2=S)c1 | 18% | -70* | ? | 1% | 5% | 10%
O=C(CNC(=O)c1ccccc1)OC(C(=O)O)c1ccc(F)cc1 (centres undefined) | -3% | -4 | 0 | 5% | 3% | -10%
CCNc1nc(NC(C)C)nc(SCCOc2ccc(C)cc2)n1 | 33% | -1 | -13 | -1% | 7.9µM* | -1%
O=C(Nc1cc(Cl)ccc1O)c1cc(-c2ccc3c(c2)OCO3)on1 | / | / | / | 4% | 49% | 7%
CN(CCOc1cccc(C(F)(F)F)c1)Cc1ccccc1 | 4% | 4 | 5 | 1% | 10µM* | ?
Cc1cc(C)c(NC(=O)Nc2sc3nc4n(c(=O)c3c2C)CCC(C)CC4)c(C)c1 (centres undefined) | / | / | / | 8% | -5% | 8%
CC(C)c1ccc(S(=O)(=O)c2nnn3c2nc(N2CCOCC2)c2sccc23)cc1 | / | / | / | -2% | 15% | -14%
Cc1ccc(CCNC(=O)CCc2cn(Cc3ccccc3C)c3ccccc23)cc1 | / | / | / | -3% | 1% | -1%
SMILES | GLP-1R agonist | KCNH2 WT inh | KCNH2 3.1 block | GLS inh | GLP-1R inv ag | HEK293 tox
O=C(NCc1ccc(Cl)cc1)c1ccccc1Oc1ccccc1 | 3% | -2 | -17 | -6% | 2.8µM* | 23%
COCCNc1nc(-c2cc(C)c(C)cc2C)cs1 | 4% | -12 | -11 | 13µM* | ? | 1%
Cc1ccc(/C=C2\CCC3=C2OC(N)=C(C#N)C3c2ccc(C)cc2)cc1 (centres undefined) | -7% | ? | -23 | 20% | ? | 142%
Cc1nnc2c3ccccc3c(-c3cccs3)nn12 | 8% | -4 | -85* | -23% | 7% | -3%
Cc1[nH]n2c(=O)cc(-c3ccc(Cl)cc3)nc2c1-c1ccccc1 | -16% | / | / | 24% | 2.8µM* | 98%
CC1Cc2ccccc2N1S(=O)(=O)c1nnc(NC(=O)c2ccccc2)s1 (centres undefined) | / | / | / | 15% | ? | -7%
CCN(CC)CCN(C(=O)c1cc2ccccc2cc1OC)c1nc2ccc(OC)cc2s1 | -7% | -30 | ? | 5% | 5.6µM* | -23%
CN(CC(=O)Nc1cccc(Cl)c1)S(=O)(=O)/C=C/c1ccccc1 | 15% | -14 | -2 | -2% | 10µM* | -19%
Cc1c(C(=O)Nc2cccc(C(F)(F)F)c2)oc2ccc(S(=O)(=O)N(C)C3CCCCC3)cc12 | / | / | / | 4% | -6% | 4%
COc1cccc2c1C(=O)c1c(O)c3c(c(O)c1C2=O)C[C@@](O)(C(=O)CO)C[C@@H]3OC1CC(N)C(O)C(C)O1 (some centres undefined) | -21% | -18 | -17 | 0% | 4.5µM* | ?
CCN(CC(=O)NCC1CCCO1)S(=O)(=O)c1ccc(Cl)cc1 (centres undefined) | 4% | -80* | 1 | 3% | 10% | 4%
O=C(NCCc1ccccc1)C1CCN(S(=O)(=O)N2CCOCC2)CC1 | -1% | -104* | -3 | 6% | 5% | -1%
Cn1cc(CN2CCCC(C(=O)Nc3ccc(-c4cccc(F)c4)cc3)C2)cn1 (centres undefined) | -2% | 28 | ? | -3% | 4.5µM* | -11%
N#Cc1ccc(NC(=O)Nc2ccc(Cl)cc2)cc1 | -22% | 2 | -6 | -4% | 6.3µM* | -26%
Cc1ccc(S(=O)(=O)c2cnc(SCC(=O)Nc3ccccc3C(F)(F)F)[nH]c2=O)cc1C | -6% | / | / | 6% | 5% | 5%
Cc1cc2c(cc1C)C(c1ccccc1OC(C)C)CC(=O)N2 (centres undefined) | 3% | 11 | 5 | -3% | 10µM* | -22%
Cc1cc(C)c(S(=O)(=O)c2ccccc2)c(OC(=O)c2c(F)cccc2F)n1 | 0% | -3 | 14 | ? | -7% | -2%
